Laboratory results reported in PubChem BioAssay AID720597 (Broad Institute, 2013).
Entries with a potency or affinity are not part of this list. Values without a mark were called inactive.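 How the source made its calls: active means fitted half-maximal dose no more than twice the top valid tested dose, for compounds that lower signal; inconclusive means fit invalid, or curve flat with activity between -70 and -30; inactive means potency past limit, curve flat within ±30, or signal increasing.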

Target: NAD-dependent protein deacylase sirtuin-5, mitochondrial (Homo sapiens) (UniProt Q9NXA8)
Sequence (Q9NXA8 whole entry, looked up): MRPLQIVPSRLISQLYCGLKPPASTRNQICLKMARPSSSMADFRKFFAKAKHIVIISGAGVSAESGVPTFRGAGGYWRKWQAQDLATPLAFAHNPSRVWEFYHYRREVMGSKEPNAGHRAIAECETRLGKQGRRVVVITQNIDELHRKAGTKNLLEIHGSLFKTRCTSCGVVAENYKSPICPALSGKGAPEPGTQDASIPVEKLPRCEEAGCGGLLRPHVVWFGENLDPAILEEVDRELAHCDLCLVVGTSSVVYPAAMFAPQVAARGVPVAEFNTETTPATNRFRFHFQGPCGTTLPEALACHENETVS
Assay: blockers of sirtuin-5 peptide desuccinylation – biochemical, fluorescence imaging, cherry-pick, set 6, dose response (AID 720597);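 further: lower AMC signal can also come from blocking the trypsin step; 0% = median of neutral control wells and -100% = median of positive control wells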
Conditions: Purified SirT5, succinyl-peptide-AMC/trypsin fluorescence; series mostly up to 15 µM; activity change, negative = inhibition: at the top concentration

SMILES | activity change, negative = inhibition
C[C@H](CO)N1C[C@H](C)[C@H](CN(C)Cc2ccncc2)Oc2ccc(NC(=O)CCN3CCOCC3)cc2C1=O | -11.7%
COCC(=O)NC[C@H]1N[C@H](CO)[C@H]1c1ccc(C2=CCCCC2)cc1 | -13.8%
COc1ccc(S(=O)(=O)Nc2ccc3c(c2)C(=O)N([C@@H](C)CO)C[C@@H](C)[C@@H](CN(C)S(=O)(=O)c2ccccc2)OCCCC[C@@H](C)O3)cc1 | 12.3%
COc1ccc(S(=O)(=O)N(C)C[C@@H]2OCCCC[C@@H](C)Oc3ccc(NS(=O)(=O)c4ccc(C)cc4)cc3C(=O)N([C@@H](C)CO)C[C@@H]2C)cc1 | -14.6%
CO[C@@H]1CC[C@@H]2CCOc3c(C#N)cccc3C(=O)N(C)C[C@@H](OC)[C@@H](C)C(=O)N(C)C[C@@H]1O2 | -4.17%
CS(=O)(=O)N1[C@@H](CO)[C@@H](c2ccccc2)C12CN(C(=O)c1ccccc1F)C2 | -6.8%
CCN(C[C@H]1[C@@H](c2ccc(-c3ccccc3F)cc2)[C@@H](CO)N1C(C)=O)C(C)=O | -4.98%
Cc1cc(C(=O)Nc2cccc3c2O[C@@H](CN(C)Cc2ccc(Oc4ccccc4)cc2)[C@H](C)CN([C@H](C)CO)C3=O)n(C)n1 | 6.07%
C[C@H](CO)N1C[C@H](C)[C@H](CN(C)Cc2ccccc2F)Oc2cc(C#CC3CC3)ccc2S1(=O)=O | 37.8%
O=S(=O)(N[C@@H]1CC[C@@H](CCn2cc(Cc3ccccc3)nn2)O[C@H]1CO)c1ccccc1F | 8.56%
O=C(NCC[C@@H]1CC[C@@H](NS(=O)(=O)c2cccc(F)c2)[C@@H](CO)O1)C1CCOCC1 | 23.3%
C[C@@H]1CN([C@@H](C)CO)S(=O)(=O)c2ccc(/C=C/c3ccccc3)cc2O[C@@H]1CN(C)C(=O)C1CC1 | 7.63%
COc1ccc(NC(=O)N(C)C[C@H]2Oc3cc(C#CCC(C)C)ccc3S(=O)(=O)N([C@@H](C)CO)C[C@H]2C)cc1 | 10.4%
C[C@H](CO)N1C[C@H](C)[C@@H](CN(C)S(=O)(=O)c2ccccc2)Oc2ccc(NC(=O)Nc3ccc(C(F)(F)F)cc3)cc2CC1=O | -26.9%
C[C@@H]1CN([C@H](C)CO)C(=O)c2cc(Br)cnc2O[C@@H]1CN(C)Cc1cncnc1 | -2.29% [at 13.5 µM]
C[C@H]1CN([C@@H](C)CO)S(=O)(=O)c2ccc(C#CC3CC3)cc2O[C@H]1CN(C)C(=O)c1ccccn1 | 0.87%
C[C@H]1CN([C@@H](C)CO)C(=O)c2cc(C#CCC3CCCC3)cnc2O[C@H]1CN(C)C(=O)c1cnccn1 | -15.1%
Cc1ccc(S(=O)(=O)N(C)C[C@H]2Oc3ccc(NC(=O)Nc4cccc5ccccc45)cc3CC(=O)N([C@@H](C)CO)C[C@H]2C)cc1 | -29.6%
